Screening results: PubChem BioAssay, several laboratories
In the library only some 3.4% were active in any assay of this set; here they are far more common.
NTR1 ag: agonists of human neurotensin receptor NTR1 | P30989 | NTR1-U2OS beta-arrestin-GFP spot imaging, agonist mode | activation, % at 20 µM | hit rate 0.17% among 330,000;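 active = activation at or above 40% of the spot to cytoplasm intensity ratio, with at least 20 cells analyzed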
MEKK2wt PB1 HTS: raises or lowers MEK5 binding to wildtype human MEKK2 PB1 domain; hit rate 1.1% among 290,000; AID 1531; Q9Y2U5; bead flow cytometry, Alexa488-MEK5 binding to MEKK2 WT; actives lie on both sides; binding response (% of control), % at 10 µM; in the data active = binding response below about 67% or above about 130%
MEKK2 mut-MEK5: signal of MEK5 binding to mutant human MEKK2 PB1 domain; hit rate 0.35% among 290,000; bead flow cytometry, Alexa488-MEK5 binding to MEKK2 mutant; percent response, % at 10 µM; in the data active = percent response above about 24%, passing the limit was not always enough
TMEM16A inh: inhibitors of mouse TMEM16A calcium-activated chloride channel; Q8BHY3; HEK293 TMEM16A/YFP iodide influx fluorescence, ionomycin; normalized B-score (activity score, 25-100; higher = stronger inhibition) at 10 µM; hit rate 1.2% among 310,000; AID 588511;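 active = ratio plate-corrected score three or more library SD toward inhibition, starting fluorescence score within five deviations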;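 note: score derived from kinetic fluorescence span divided by baseline fluorescence per well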
MEKK3 PB1 HTS: raises or lowers MEK5 binding to the human MEKK3 PB1 domain; binding response (% of control), % at 10 µM; Q99759; hit rate 1.4% among 290,000; bead-based flow cytometry, Alexa488-MEK5 binding to MEKK3; actives lie on both sides; 0 = blocked by unlabeled MEK5, 100 = vehicle;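 active = binding response more than 3 SD above or below the average of its plate-row segment, actives on both sides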;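 note: Alexa488 bead fluorescence after subtracting the streptavidin-only scavenger bead signal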
ANO1 activ: mouse TMEM16A channel activation, primary screen. HEK293 TMEM16A/YFP-H148Q/I152L, iodide quench fluorescence; hits give low values. Q8BHY3. B-score at 10 µM. hit rate 0.3% among 340,000;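 active = fluorescence-ratio B-score plate-corrected deviation score at least 3 library SD below zero, with starting fluorescence score within 5 deviations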;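 note: channel opened by trigger with iodide after compound preincubation; score built on the fluorescence ratio of max minus min over baseline; more negative score means more quench and so TMEM16A activation or potentiation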
Numbers stand for hits; - = inactive; . = no result given; ! = not active in a repeat; [ ] = another dose, or the depositor's remark.

SMILES	NTR1 ag	MEKK2wt PB1 HTS	MEKK2 mut-MEK5	TMEM16A inh	MEKK3 PB1 HTS	ANO1 activ
CC(=O)c1ccc(-n2c(-c3cc(-c4ccco4)[nH]n3)n[nH]c2=S)cc1	-	-	-	-	-	-12
CCC(C)(C)n1nnnc1CN(Cc1ccco1)Cc1cc2cc3c(cc2[nH]c1=O)OCO3	-	-	-	-	-	-
CCc1ccc2oc(=O)cc(CN(C)Cc3ccccc3)c2c1	-	-	-	100	-	-
COc1ccc(CCNC(=S)N2CCN(S(=O)(=O)c3ccccc3)CC2)cc1	-	.	.	-	.	-
Cc1ccc2c(c1)C=CC(C)(C)S2=O (centres undefined)	-	-	-	-	130	-
O=C(C[n+]1ccccc1)Nc1c(Cl)cc(Cl)cc1Cl	-	-	-	-	-	-
O=C(O)c1cccc(NS(=O)(=O)c2cccc(C(=O)Nc3ccccc3[N+](=O)[O-])c2)c1	-	-	-	-	-	-
Cc1ccc(S(=O)(=O)Nc2cc(C(F)(F)F)ccc2N2CCOCC2)c(C)c1	-	-	-	-	-	-14
O=C(COC(=O)CN1C(=O)C2CCCCC2C1=O)NNC(=O)c1ccc(Cl)cc1 (centres undefined)	-	.	.	-	.	-
C[C@H]1CN=C2N(CCNC(=O)CCC3CCCCC3)[C@H](Cc3ccc(O)cc3)CN21	-	-	-	-	-	-
OC(CNCCc1ccc(C(F)(F)F)cc1)COc1cccc2ccccc12 (centres undefined)	-	156	-	-	-	-
Cc1ccc(Oc2cc(NN3CCCCC3)c([N+](=O)[O-])cc2[N+](=O)[O-])c(Cl)c1	-	-	-	-	-	-
Cc1ccc(C(=O)NCCN2C3=NC[C@H](C)N3C[C@H]2Cc2ccc(O)cc2)cc1Br	-	-	-	-	-	-
CCCCCc1c2c(cc(O)c1C(=O)O)OC(=O)c1c(cc(OC)cc1C(=O)CCCC)O2	-	-	-	100	-	-
Cc1cc(NC(=O)CN(C)CC(=O)Nc2ccc(Cl)cc2)no1	-	.	.	.	.	-
COc1cc(/C=C2/C(=O)NN(c3ccc(Cl)cc3)C2=O)cc(Br)c1O	-	-	-	-	-	-6.2
CC(C)CN1C(=O)/C(=C/c2c(N3CCc4ccccc4C3)nc3ccccn3c2=O)SC1=S	.	.	77	.	22[inhibitor]	.
C=CCN(Cc1cccs1)C(=O)CN1CCN(S(=O)(=O)c2ccc3c(c2)OCCCO3)CC1	-	.	.	.	.	-
N#CC(C(=O)NCCc1ccccc1)c1nc2ccccc2nc1N1CCCCC1 (centres undefined)	-	-	-	100	-	-
CN(Cc1ccccc1)CC(O)CN(C)Cc1ccccc1	.	.	.	.	.	-
CC(=O)OCC(=O)[C@H]1CC[C@H]2[C@@H]3CCC4=CC(=O)CC[C@]4(C)[C@H]3CC[C@]12C	-	-	-	-	-	-5.8
Cc1ccccc1Nc1nc(N)c2ccccc2n1	-	173	-	-	161	-
Cc1ccc2c(c1)C1CCCC3C1N2CC(=O)N3Cc1ccccc1 (centres undefined)	-	18.0	-	-	-	.
CCN(CC)S(=O)(=O)c1ccc(C(=O)Nc2ccc(OCC(=O)N3CCOCC3)cc2)cc1	-	-	-	-	-	-12
CC(=O)CCCCn1cnc2c1c(=O)n(C)c(=O)n2C	-	-14!	-	-	-	.
SMILES	NTR1 ag	MEKK2wt PB1 HTS	MEKK2 mut-MEK5	TMEM16A inh	MEKK3 PB1 HTS	ANO1 activ
O=C(Nc1cc(S(=O)(=O)N2CCCCC2)ccc1Cl)c1ccccc1NS(=O)(=O)c1ccc(F)cc1	.	-	-	25	-	-
O=C(NCC(c1ccco1)N1CCOCC1)c1ccccc1 (centres undefined)	-	.	.	-	.	-
O=C(COC(=O)/C=C/c1ccc(F)cc1)NC1CCS(=O)(=O)C1 (centres undefined)	-	.	.	.	.	-
O=C(c1c[nH]c(C(=O)C(Cl)(Cl)Cl)c1)c1ccc(F)cc1F	-	-	-	-	-	-
COC(=O)[C@]1(CC(C)C)N[C@H](c2ccc(-c3cccc(Cl)c3)cc2)[C@@H]2C(=O)N(C)C(=O)[C@@H]21	-	.	.	-	.	-8.6
CCN(CCn1cccn1)Cc1cn[nH]c1-c1cccc2ccccc12	-	-	-	-	-	-6.2
COc1ccccc1C(=O)N1CCN(Cc2ccc3c(c2)OCO3)CC1	-	-	-	-	-	-14.4
O=C(CCc1nc(-c2ccccc2)no1)NC1CCCCCC1	-	.	.	.	.	-
CCC1(OC(=O)CN(C)C)C(=O)OCc2c1cc1n(c2=O)Cc2cc3c(N)cccc3nc2-1 (centres undefined)	.	.	.	.	.	-
O=C(Cn1nc(-c2ccc(Cl)cc2)ccc1=O)NCC1CCCO1 (centres undefined)	-	-	-	-	-	-17
